Screening results deposited in PubChem BioAssay by National Center for Advancing Translational Sciences (NCATS).
Sampled rows, rich in hits. Any-hit rate of the full collection: about 10%.
NIH3T3 tox: kills NIH 3T3 cells | NIH 3T3 viability, CellTiter-Glo ATP luminescence, 48-72 h | Potency, µM (series often up to 96.7 µM), most hits filed as inhibitors | actives 4.3% (n = 94,000) | AID 1345082; further: nearly all actives have a fitted effect of over 55% in size
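Luminescent ATP readout (CellTiter-Glo, 10 min RT) after 48 or 72 hr compound exposure of NIH 3T3 cells seeded at 400 cells/well in 1536-well format; quantitative HTS.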
HEK cytotox: kills HEK 293 cells; HEK 293 viability, ATP luminescence (CellTiter-Glo), 48-72 h; Potency, µM (highest dose often 115 µM), most hits filed as inhibitors; actives 6.6% (n = 94,000); AID 1345083; further: nearly all actives have a fitted effect of over 60% in size
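qHTS cytotoxicity; HEK 293, 250 cells/well; compound pinned; 48 or 72 hr, 37 degree Celsius, 5% CO2, 95% humidity; CellTiter-Glo, 10 min RT; luminescence (ATP).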
GPT2 inh: blocks human glutamate pyruvate transaminase 2; Q8TD30; Recombinant GPT2, coupled pyruvate oxidase/HRP Amplex Red fluorescence; Potency, µM (top dose mostly 57.7 µM), most hits filed as inhibitors; actives 0.25% (n = 100,000); further: nearly all actives have a fitted effect of over 60% in size
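Inhibition is scored from Amplex Red fluorescence generated when pyruvate oxidase and HRP act on pyruvate released by GPT2. Reactions contain 10ng/uL enzyme, 250uM a-KG and 2mM L-alanine and run 30 min at room temperature.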
hNpr1 antagonist: human Npr1 receptor antagonism; Potency, µM (series often up to 46.3 µM), actives largely listed as inhibitors; HEK293 hNpr1 GloSensor cGMP, ANP-stimulated luminescence; P16066; actives 1.6% (n = 76,000); calls by dose curve; further: nearly all actives have a fitted effect of over 60% in size
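HEK293 cells stably expressing human Npr1 and cGMP GloSensor pGS-40F, loaded 2 h with 2% GloSensor reagent, given compound 30 min at room temperature. Luminescence read before and 20 min after 0.1 nM hNppA.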
Luciferase inh: blocks purified firefly luciferase enzyme activity | P08659 | purified P. pyralis luciferase, luminescence, biochemical | Potency, µM (doses to about 115 µM), usual class: inhibitors | actives 2.5% (n = 76,000); further: nearly all actives have a fitted effect of over 65% in size
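Luminescence read by CCD imaging after purified firefly luciferase (10nM final) was added to substrate buffer holding 10uM D-luciferin and 10uM ATP, pH 7.5, pre-dosed with compound.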
Large screens that a line does not name were inactive; ! = not confirmed by another sample. Unless noted, the call rests on the fitted dose curve; in most records, active means well fitted curve in the direction sought with a large enough effect; inconclusive means small, poorly fitted or top-dose-only effect, or another doubt; inactive means no such curve, though single readings can be large; an effect the other way counts as inactive or inconclusive.

CC1=NS(=O)(=O)N(C)C=C1C(=O)OCc1noc(-c2ccccc2Cl)n1	NIH3T3 tox inconclusive, HEK cytotox inconclusive, hNpr1 antagonist 11µM, Luciferase inh inconclusive
CN1c2cc(C(=O)Nc3cc(F)cc(F)c3)ccc2C(=O)N2CCCCCC21 (stereo not drawn)	NIH3T3 tox inconclusive, HEK cytotox inconclusive, hNpr1 antagonist inconclusive, Luciferase inh inconclusive
COCCNC(=O)c1cccc2c1CCN2C(=O)C1CC1	none
O=C(NCc1ccccc1)C1(Oc2ccc(Cl)cc2)CCNCC1	NIH3T3 tox inconclusive, HEK cytotox inconclusive
COc1ccc(Cn2c(=O)c(-c3noc(C)n3)c3n(c2=O)CCCCC3)cc1	none
O=C1COCC2(CN1Cc1ccccc1)CN(c1cccnc1)C2	NIH3T3 tox 89µM, GPT2 inh inconclusive
COc1cccc(CN2CCOC3CCN(Cc4ccccc4O)CC3C2=O)c1 (stereo not drawn)	HEK cytotox inconclusive
COc1ccc(Cl)c(Nc2ncnc3cc(OCC4CCN(C)CC4)c(OC)cc23)c1	none (no result: NIH3T3 tox, HEK cytotox, hNpr1 antagonist, Luciferase inh)
Clc1ccc(-c2cnc([C@@H]3COCCN3Cc3cnc[nH]3)[nH]2)cc1	none
Cc1ccc(C(=O)N2CCN(C(=O)c3nnn4c3COC(c3ccc(Cl)cc3)C4)CC2)cc1F (stereo not drawn)	none
Cc1cc(NC(=O)CC[C@H]2NC(=O)c3ccccc3NC2=O)nn1C	none
COc1ncccc1CN1CCCn2nc(C)c(-c3ccccc3C(C)C)c21	NIH3T3 tox 44.7µM, HEK cytotox 50.1µM
O=C(c1ccc(F)cc1)N1CCN(C(=O)c2nnn3c2COC(c2ccc(Cl)cc2)C3)CC1 (stereo not drawn)	NIH3T3 tox inconclusive, HEK cytotox 39.8µM
Cc1ccc(NC(=O)Cn2c(N3CCCCC3)nc(C)c(C)c2=O)cc1C	NIH3T3 tox inconclusive, HEK cytotox 22.4µM
OC[C@@H]1O[C@H](CN(Cc2cccc(Cl)c2)Cc2cccc(Cl)c2)[C@H](N2CCN(c3ccccn3)CC2)[C@@H]1O	NIH3T3 tox inconclusive, HEK cytotox inconclusive
CCc1cccc(NC(=O)CN2C(=O)NC(c3ccc(C)cc3)C3=C2COC3=O)c1 (stereo not drawn)	NIH3T3 tox inconclusive, HEK cytotox 28.2µM
O=[N+]([O-])c1cccc(-c2noc([C@@H]3C[C@@H](O)CN3Cc3ccccc3O)n2)c1	NIH3T3 tox inconclusive, HEK cytotox inconclusive
O=C(c1ccc2[nH]ccc2c1)N1CCC(n2cc(-c3nc(-c4ccccc4)no3)nn2)C1 (stereo not drawn)	NIH3T3 tox inconclusive, HEK cytotox 16µM, hNpr1 antagonist 7.9µM, Luciferase inh inconclusive
CNC(=O)c1cc(-c2ccc(CO)cc2)cc2c1OCCN2Cc1cccnc1	NIH3T3 tox 44.7µM
O=C(c1cccc(F)c1)N1CCC2(CC1)N=C(c1ccc(Cl)cc1)NO2	NIH3T3 tox inconclusive, HEK cytotox inconclusive, hNpr1 antagonist inconclusive
CCn1cc(CN2CC[C@H]3C(=O)NCCCCCCN(Cc4ccncc4)[C@@H]3C2)cn1	none
Cc1ccc(C(=O)N2CCC(c3n[nH]c(=O)n3Cc3ccc(F)cc3)CC2)cc1F	NIH3T3 tox inconclusive
CN1CCC(NC(=O)C2(C)CCc3cnc(Nc4ccccc4)nc32)CC1 (stereo not drawn)	NIH3T3 tox inconclusive, HEK cytotox inconclusive
Cc1nn(-c2ccc(C(F)(F)F)cc2)c(C)c1[C@@H]1C=C[C@@H](NC(=O)Nc2cccc(C#N)c2)C1	NIH3T3 tox 25.1µM, HEK cytotox inconclusive, hNpr1 antagonist inconclusive, Luciferase inh 7.08µM
CC(=O)c1ccc(NC(=O)O[C@@H]2CO[C@H]3[C@@H]2OC[C@@H]3NC(=S)NC2CCCCC2)cc1	HEK cytotox 79.4µM
O=C(C1CCCN1[S+](=O)([O-])c1cccc(C(F)(F)F)c1)N1CCC(c2nc3ccncc3[nH]2)CC1 (stereo not drawn)	NIH3T3 tox inconclusive (no result: hNpr1 antagonist, Luciferase inh)
O=c1c2nc(-c3ccccc3)ccc2ncn1-c1ccccc1	NIH3T3 tox inconclusive, HEK cytotox inconclusive
COC(=O)c1ccc(COC[C@@H]2CN(C(C)C)S(=O)(=O)[C@H]2c2ccccc2)cc1	NIH3T3 tox inconclusive, HEK cytotox 39.8µM (no result: GPT2 inh, hNpr1 antagonist, Luciferase inh)
Cc1nn2c(c1-c1ccccc1C(C)C)N(C(=O)COc1ccccc1C(N)=O)CCC2	NIH3T3 tox inconclusive, HEK cytotox 71µM
O=C(C1CCCN(Cc2cccc(-c3cccs3)c2)C1)N1CCC(c2ccccc2)CC1 (stereo not drawn)	NIH3T3 tox 40µM, HEK cytotox 45µM (no result: GPT2 inh, hNpr1 antagonist, Luciferase inh)
CCOc1ccccc1CN1C[C@@H]2C(=O)N(CCN3CCc4ccccc4C3)C(=O)[C@@H]2C1	HEK cytotox inconclusive
COC(=O)C1=C(C)N=C2SC=C(CC(=O)N(C)Cc3ccco3)N2C1c1ccc(Cl)cc1 (stereo not drawn)	HEK cytotox inconclusive
COc1ccc(-c2ccc(C(=O)NCc3cccc(F)c3)cc2)nn1	HEK cytotox inconclusive (no result: GPT2 inh, hNpr1 antagonist, Luciferase inh)
OC[C@H]1CCN(Cc2ccc(-c3cccc(Cl)c3Cl)o2)C[C@@H]1O	HEK cytotox inconclusive, hNpr1 antagonist 10µM, Luciferase inh inconclusive
CCC(c1ccccc1)N1Cc2cc(NS(=O)(=O)c3ccc(F)cc3)ccc2OC(C)C1=O (stereo not drawn)	NIH3T3 tox 14µM, HEK cytotox inconclusive
O=c1[nH]c(C2CCCN(CC3CCCC3)C2)nc2ccc(F)cc12 (stereo not drawn)	NIH3T3 tox 39.8µM, HEK cytotox 31.6µM
Cc1ccc(Nc2ccnc(N3CCC(C(=O)NCc4cccs4)CC3)n2)cc1	NIH3T3 tox 22µM, HEK cytotox 18µM (no result: hNpr1 antagonist, Luciferase inh)
Cc1noc([C@H]2CCN(C(=O)NCc3ccc(F)cc3)C[C@H]2NC(=O)C2CCOCC2)n1	none
CC(C)(C)c1ccc(C(=O)N2CCC(c3n[nH]c(=O)n3-c3ccccc3)CC2)cc1	HEK cytotox inconclusive
Fc1ccc(OC2CN(Cc3ccsc3)C2)c(F)c1	HEK cytotox inconclusive (no result: hNpr1 antagonist, Luciferase inh)
CC(=O)N(C)CCc1noc(C2CN(Cc3c(F)cccc3Cl)C2)n1	NIH3T3 tox inconclusive, HEK cytotox 39.8µM
O=C(CNC(=O)c1cccc(-c2ccsc2)c1)NCc1ccc(Cl)cc1	none (no result: hNpr1 antagonist, Luciferase inh)
COc1cccc(NC(=O)N2CC(C(=O)N(C)C)C3(CCOCC3)C2)c1 (stereo not drawn)	none
N#Cc1cccc(CN2CCc3nc(C(=O)NCCOc4ccccc4)oc3CC2)c1	NIH3T3 tox inconclusive, HEK cytotox inconclusive, hNpr1 antagonist inconclusive
COc1ccccc1CN1CC(c2noc(-c3sccc3C)n2)CC1=O (stereo not drawn)	NIH3T3 tox inconclusive, HEK cytotox 40µM
O=C(NCC1CCCCC1)C1CCN(C(=O)c2ccc(-c3cncnc3)cc2)CC1	NIH3T3 tox inconclusive (no result: hNpr1 antagonist, Luciferase inh)
O=C(COc1ccc(Cl)cc1Cl)N1CCCCC1c1ccccn1 (stereo not drawn)	NIH3T3 tox inconclusive, HEK cytotox 44.7µM, hNpr1 antagonist inconclusive, Luciferase inh inconclusive
